Data on 40 sequences can be found in the OligoGym collection.
Also: reference of the scale not given here.

The first test deals with C2orf82. The experiment in a line: pooled miR-30 sensor sort-seq; sequence = guide strand. The settings on record: shRNA.
ATCGTCTGTGAGCACCGCAGGG yielded a sensor-assay potency score (higher = more potent) of -1.34.
The same measure, in the same setting: the figure for TGGAACATCGTCTGTGAGCACC is -1.29; for CTGTGGAACATCGTCTGTGAGC it is -2.1.
Same read-out and setting: as for TCGTCTGTGAGCACCGCAGGGG, the figure is -0.778; as for TCTCAGCGCGACGACCACGAGC, -1.5; as for TGGTCCAGCCGCTCCTGCGCGG, -1.68.
Turning to TTTCTCAGCGCGACGACCACGA, the sensor-assay potency score (higher = more potent) was 0.0474.
Regarding ACGAGCGCCAGCACCACGCAGG, the sensor-assay potency score (higher = more potent) was -1.89.
In turn, TCCTGTGGAACATCGTCTGTGA displayed a sensor-assay potency score (higher = more potent) of -0.191.
On to ACATCGTCTGTGAGCACCGCAG, for which the sensor-assay potency score (higher = more potent) was -1.82.
In turn, CTCCTGTGGAACATCGTCTGTG registered a sensor-assay potency score (higher = more potent) of -1.6.

The next test concerns the target C3orf22. Described as above. The settings on record: shRNA.
For TCTGTCAGCCACGACAACCTGT, the sensor-assay potency score (higher = more potent) is -0.668.
On the same count and under the same terms, as for TTACTCTGGTGAGACTTCTTGC, the figure is -0.146.
AAAGGTTGCACAGTGGAGGTGG: the sensor-assay potency score (higher = more potent) came out at 1.05.
As to TTCGAGTCGTTTGTGACCTCCC, the sensor-assay potency score (higher = more potent) came out at 0.262.
TTGCACAGTGGAGGTGGTGATG yielded a sensor-assay potency score (higher = more potent) of -1.21.
TGTACGGAAACTTCTTGGCAAA registered a sensor-assay potency score (higher = more potent) of -1.61.
Regarding TTGGCACCAACCTCTTCTGCAG, the sensor-assay potency score (higher = more potent) is -0.633.
As for TCCTCCACTTCTTACTCTGGTG, the sensor-assay potency score (higher = more potent) is -1.52.
The sequence TTTATTAGCTTGGTGTAGCTTT returned a sensor-assay potency score (higher = more potent) of 0.257.
Same read-out and setting: as for TCCACTTCTTACTCTGGTGAGA, the figure is -1.65; as for TTCTTGGCAAAATTCTCCTGGG, -0.771; as for AACCTGTACGGAAACTTCTTGG, -1.12.

The target of another test is C3orf33. Described as above. The settings on record: shRNA.
On to TTGTTCATGTTGTCTTTCCATA, for which the sensor-assay potency score (higher = more potent) was -1.3.
Consider TTGAATTTTTCTAAGTAACTTT, for which the sensor-assay potency score (higher = more potent) was -0.235.
Sequence TTCTTTTTCAGAGTCTTCCTTC registered a sensor-assay potency score (higher = more potent) of 0.254.
The sequence TTAACAAGAACAGTTTTGCCAA displayed a sensor-assay potency score (higher = more potent) of -0.169.
Same read-out and setting: the figure for TACTCCAGCCAACTTAACCAGC is -1.6; for TAACTTTCTTTTTTCAAGCTGA it is -0.0803.
For TAAATTTTGATGTCAGTCGAAT, the sensor-assay potency score (higher = more potent) was -0.673.
TCAAGCTGAAATCTGATCCTGT: the sensor-assay potency score (higher = more potent) is 0.793.
As for TTTGATGTCAGTCGAATGCTTC, the sensor-assay potency score (higher = more potent) is -0.51.
Still for that read-out and setting: the figure for TATAAGTTCTCTGAACTTCAGT is -0.164; for TTTTTCATAATAACTTTCTTTT it is -0.968.
Sequence TTTAGCTCTTTTTGTAACCATG displayed a sensor-assay potency score (higher = more potent) of -1.58.

For the next test, the target named is C3orf64. The test is described as above. The conditions noted are these: shRNA.
On to TTCATCTTCACAGTTGTACAGT, for which the sensor-assay potency score (higher = more potent) was determined as 0.304.
Sequence TATAACATGGTCCTATAGCTTG came in with a sensor-assay potency score (higher = more potent) of -1.11.
TAGAAGACTGTTCCAATCCTTT had a sensor-assay potency score (higher = more potent) of -0.485.
Take TTTCCTACCACAAACAGTGTTA: the sensor-assay potency score (higher = more potent) was -0.00284.
Take TATAGGTCTGAAGTTGAGCTGA: the sensor-assay potency score (higher = more potent) came out at 0.14.
